Experiments:
Conditions in all cases: concentration: 1 μM, replicates: in singlicate; n = 1
PRKCE = tested on: PRKCE
PRKCH = tested on: PRKCH
PRKCI = tested on: PRKCI
PRKCQ = tested on: PRKCQ
PRKD1 = tested on: PRKD1
PRKD2 = tested on: PRKD2
PRKD3 = tested on: PRKD3
PRKG1 = tested on: PRKG1
PRKG2 = tested on: PRKG2
PRKR = tested on: T1, PRKR
T1 construct: gene EIF2AK2

PRKX = tested on: PRKX
PRP4 = tested on: PRP4
PYK2 = tested on: T2, PYK2
T2 construct: gene PTK2B

QSK = tested on: QSK
RAF1 = tested on: RAF1
RET = tested on: RET
RIOK1 = tested on: RIOK1
RIOK2 = tested on: RIOK2
RIOK3 = tested on: RIOK3
RIPK1 = tested on: RIPK1
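Note: KINOMEscan kinase panel screen.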

Row | Structure (SMILES) | %Inh (PRKCE) | %Inh (PRKCH) | %Inh (PRKCI) | %Inh (PRKCQ) | %Inh (PRKD1) | %Inh (PRKD2) | %Inh (PRKD3) | %Inh (PRKG1) | %Inh (PRKG2) | %Inh (PRKR) | %Inh (PRKX) | %Inh (PRP4) | %Inh (PYK2) | %Inh (QSK) | %Inh (RAF1) | %Inh (RET) | %Inh (RIOK1) | %Inh (RIOK2) | %Inh (RIOK3) | %Inh (RIPK1)
1 | COc1ccc(-c2cc3c(C)nc(N)nc3n([C@H]3CC[C@H](OCCO)CC3)c2=O)cn1 | 14% | 0% | 18% | 0% | 2% | 0% | 9% | 0% | 0% | 0% | 12% | 0% | 0% | 0% | 0% | 0% | 0% | 0% | 0% | 0%
2 | CCn1c(-c2ccoc2)nc2cnccc21 [SB-733887] | 7% | 0% | 9% | 0% | 2% | 0% | 27% | 0% | 0% | 0% | 0% | 58% | 4% | 0% | 21% | 1% | 28% | 0% | 27% | 0%
3 | Nc1ncnc2c1ncn2-c1cccc2ccccc12 [SKF-97184] | 5% | 5% | 22% | 0% | 0% | 0% | 0% | 0% | 0% | 0% | 0% | 0% | 4% | 6% | 0% | 0% | 7% | 0% | 5% | 0%
4 | Nc1nc(N)c2nc(-c3ccccc3)[nH]c2n1 [SKF-12778] | 4% | 0% | 36% | 40% | 40% | 9% | 0% | 12% | 0% | 0% | 7% | 0% | 0% | 10% | 11% | 25% | 20% | 37% | 8% | 18%
5 | OCCCNc1nccc(-c2c(-c3cccc(C(F)(F)F)c3)nn3cc(C(F)(F)F)ccc23)n1 [GW630813] | 7% | 10% | 0% | 0% | 22% | 10% | 0% | 0% | 0% | 8% | 0% | 17% | 5% | 0% | 0% | 11% | 38% | 0% | 14% | 0%
6 | Cc1nnc(-c2ccc(C)c(-c3ccc(C(=O)O)cc3)c2)o1 [GW608005] | 0% | 0% | 0% | 5% | 0% | 0% | 19% | 0% | 0% | 0% | 0% | 8% | 0% | 0% | 0% | 2% | 15% | 19% | 0% | 5%
7 | COc1cc2ncn(-c3cc(OCc4ccncc4Br)c(C(N)=O)s3)c2cc1OC [GW854278] | 7% | 0% | 13% | 22% | 0% | 11% | 0% | 0% | 0% | 0% | 26% | 0% | 7% | 2% | 7% | 20% | 38% | 14% | 39% | 3%
8 | CN1C(=O)C(Nc2ccccc2)=C(c2ccccc2)C1=O [SB-300079] | 16% | 0% | 0% | 0% | 0% | 0% | 0% | 18% | 0% | 76% | 0% | 2% | 6% | 0% | 44% | 0% | 13% | 0% | 0% | 0%
9 | CCc1nc(-c2cccc(C)c2)c(-c2ccncc2)s1 | 0% | 0% | 28% | 6% | 0% | 26% | 9% | 0% | 11% | 0% | 0% | 26% | 0% | 0% | 22% | 0% | 12% | 8% | 12% | 0%
10 | CCCNC(=O)Nc1ccc(Oc2ncnc3ccn(C)c23)cc1 | 3% | 13% | 0% | 22% | 0% | 0% | 0% | 0% | 0% | 0% | 0% | 8% | 3% | 0% | 2% | 8% | 9% | 10% | 14% | 0%
11 | Fc1cccc(CSc2nnc(-c3ccc4c(c3)CCO4)o2)c1 | 0% | 0% | 3% | 15% | 0% | 12% | 0% | 0% | 26% | 0% | 7% | 0% | 8% | 0% | 2% | 0% | 0% | 5% | 8% | 3%
12 | Cc1ccccc1COc1cc(-n2cnc3cc(Cl)ccc32)sc1C(N)=O [GW813349] | 2% | 0% | 20% | 1% | 7% | 0% | 0% | 8% | 7% | 0% | 0% | 19% | 4% | 0% | 0% | 7% | 23% | 27% | 13% | 16%

— article PMC5540273 (PLoS ONE, 2017)
